From PubChem BioAssay (NCATS)
Results filed as inconclusive are left out. The source made the active and inactive calls. The call rests on the fitted dose curve; in most records, active means well fitted curve in the direction sought with a large enough effect; inconclusive means small, poorly fitted or top-dose-only effect, or another doubt; inactive means no such curve, though single readings can be large; an effect the other way counts as inactive or inconclusive.

Experiments:
[1] = biological target: Glutathione peroxidase 1 (Homo sapiens) (UniProt P07203); assay: Primary qHTS Assay for Inhibitors of Recombinant Selenoprotein Glutathione Peroxidase 1 (GPX1) (AID 1845191); further: nearly all actives have a fitted effect of over 65% in size; on activity, negative = inhibition: on the % scale 0 is the no-effect control and ±100 the full control effect
Glutathione peroxidase 1 (Homo sapiens), sequence (P07203 whole entry, looked up): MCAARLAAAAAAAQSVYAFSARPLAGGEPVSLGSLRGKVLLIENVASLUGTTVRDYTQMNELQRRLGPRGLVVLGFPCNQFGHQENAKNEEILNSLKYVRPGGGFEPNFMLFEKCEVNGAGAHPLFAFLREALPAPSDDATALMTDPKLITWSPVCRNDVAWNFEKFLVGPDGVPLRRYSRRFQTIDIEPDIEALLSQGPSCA
Method in brief: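 GR-coupled readout: NADPH consumption tracked by fluorescence, ex 340/em 450 nm, at t=0 and after 15 min at RT. Final mix 10 nM GPX1, 1 mM GSH, 0.5 mM CHP, 0.5 mM NADPH, 100 nM GR, 0.01% BSA, following 30 min enzyme–compound preincubation.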

[2] = biological target: Phospholipid hydroperoxide glutathione peroxidase GPX4 (Homo sapiens) (UniProt P36969); assay: Primary qHTS Assay for Inhibitors of Recombinant Selenoprotein Glutathione Peroxidase 4 (GPX4) (AID 1845192); further: nearly all actives have a fitted effect of over 65% in size; on activity change, negative = inhibition: series mostly up to about 50 µM; on the % scale 0 is the no-effect control and ±100 the full control effect
Phospholipid hydroperoxide glutathione peroxidase GPX4 (Homo sapiens), sequence (P36969 whole entry, looked up): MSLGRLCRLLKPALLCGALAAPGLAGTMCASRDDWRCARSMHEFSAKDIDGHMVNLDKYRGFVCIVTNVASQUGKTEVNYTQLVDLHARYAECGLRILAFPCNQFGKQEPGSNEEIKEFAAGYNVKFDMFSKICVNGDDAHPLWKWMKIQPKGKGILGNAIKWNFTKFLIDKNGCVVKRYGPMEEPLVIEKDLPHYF
Method in brief: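 Steps: GPX4 plus compound, 30 min RT; add GR/GSH/NADPH master mix; start with cumene hydroperoxide; read 340/450 nm fluorescence at 0 and 15 min. Finals were 200 nM GPX4, 1 mM GSH, 0.5 mM CHP, 0.5 mM NADPH, 100 nM GR.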

[3] = biological target: Luciferin 4-monooxygenase (Photinus pyralis) (UniProt P08659); assay: Primary firefly luciferase (FLuc) qHTS assay for identification of artifact compounds. (AID 1845220); further: nearly all actives have a fitted effect of over 60% in size; further: potency means the concentration at half of the fitted maximal effect;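 on activity change, negative = inhibition: series mostly up to about 54 µM; plate controls were DMSO vehicle for no effect and no enzyme for full effect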
Method in brief: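 Enzymatic FLuc inhibition assay: compounds pre-exposed to luciferin/ATP (10 uM each) for 15 min, then purified P. pyralis enzyme at 10 nM added. Read-out: luminescence at 5 min.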

[4] = Primary fluorescence-based thiol-reactive (MSTI) qHTS assay for identification of artifact compounds. (AID 1845221); further: nearly all actives have a fitted effect of over 65% in size; further: potency means the concentration at half of the fitted maximal effect;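 on activity change, negative = thiol reactive: series mostly up to about 54 µM; thiol-reactive compounds lower the probe fluorescence signal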
Method in brief: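 Probe: MSTI 4 uM, PBS pH 7.4, 2% DMSO. Incubation 1 h, RT, light-protected. Readout fluorescence 525/598 nm.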

[5] = system: Nanoluciferase (engineered Oplophorus gracilirostris luciferase); assay: Primary Nanoluciferase (NLuc) qHTS assay for identification of artifact compounds. (AID 1845222);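 further: NLuc secreted into diluted conditioned medium of S16 cells; series mostly up to about 54 µM; 0% = DMSO and -100% = no enzyme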
Method in brief: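 S16 cell supernatant NLuc, 1:55; cpds qHTS; 15 min RT dark; Nano-Glo substrate 1:100, 5 min; luminescence; Hill fit of % inhibition.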

[6] = Primary redox qHTS assay for identification of artifact compounds. (AID 1845223);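 further: 0% = DMSO and 100% = reference compound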
Method in brief: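 Redox-cycling detection via DTT (250 uM final) oxidation coupled to Amplex Red (25 uM)/HRP (250 mU/mL) in HBSS. 15 min preincubation plus 30 min after DTT, room temperature. Ex/Em 525/598 nm; 4-parameter Hill fit against DMSO and 10 uM DA3003.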

COc1cc(OC)cc(C(=O)Nc2ccc(Cl)c(-c3nc4ccc(N(C)C)cc4[nH]3)c2)c1
inactive: Potency [1] | Potency [2] | Potency [5] | Potency [6]
active: Potency [3] 8.49 µM | Potency [4] 3.77 µM

Cc1cc(C(=O)N2Cc3cnn(C)c3Nc3ccccc32)ccc1CNC(=O)N1CCC[C@H]1C(=S)N1CCCN(C)CC1
inactive: Potency [1] | Potency [2] | Potency [3] | Potency [4] | Potency [5] | Potency [6]

CC1=CC(=O)CC(C)(C)[C@H]1/C=C/C(CO)O[C@@H]1O[C@H](CO)[C@@H](O)[C@H](O)[C@H]1O (stereo partly drawn)
inactive: Potency [1] | Potency [2] | Potency [3] | Potency [5] | Potency [6]
active: Potency [4] 11.7 µM

Cc1cc(-c2cc(O)ccc2Cl)cc2nnc(Nc3ccc(OCCN4CCCC4)cc3)nc12
inactive: Potency [1] | Potency [2] | Potency [3] | Potency [5] | Potency [6]
active: Potency [4] 3.77 µM

C[C@@H]1O[C@@H](O[C@H]2[C@@H](OC(=O)[C@]34CCC(C)(C)CC3C3=CCC5[C@@]6(C)C[C@H](O)[C@H](O[C@@H]7O[C@H](C(=O)O)[C@@H](O)[C@H](O)[C@H]7O)[C@@](C)(C(=O)O)C6CC[C@@]5(C)[C@]3(C)CC4)OC[C@H](O)[C@@H]2O)[C@H](O)[C@H](O)[C@H]1O[C@@H]1OC[C@@H](O)[C@H](O)[C@H]1O (stereo partly drawn)
inactive: Potency [1] | Potency [2] | activity change, negative = inhibition [3] -6.45% [at 11.6 µM] | activity change, negative = thiol reactive [4] 118% [at 11.5 µM] | activity, negative = inhibition [5] 0.813% [at 11.6 µM] | redox activity (% of DA3003) [6] 13% [at 11.5 µM]

O=C1NC(Cc2c[nH]c3ccccc23)C(=O)NC1Cc1cnc[nH]1 (stereo not drawn)
inactive: Potency [1] | Potency [2] | Potency [3] | Potency [4] | Potency [5] | Potency [6]

CC[C@]12C=CCN3CC[C@@]4(c5cc([C@@]6(C(=O)OC)C[C@H]7C[C@@H](C(C)(F)F)CN(Cc8c6[nH]c6ccccc86)C7)c(OC)cc5N(C)[C@H]4[C@@](O)(C(=O)OC)[C@@H]1OC(C)=O)[C@@H]32
inactive: Potency [1] | Potency [2] | Potency [3] | Potency [4] | Potency [5] | Potency [6]

COc1ccccc1NC(=O)OCC1CCN(C(=O)OC(C)(C)C)CC1
inactive: Potency [1] | Potency [2] | Potency [3] | Potency [4] | Potency [5] | Potency [6]

CC1CCC2(OC1)OC1CC3C4CCC5C[C@@H](O[C@@H]6O[C@H](CO[C@@H]7OC[C@@H](O)[C@H](O)[C@H]7O)[C@H](O)[C@H](O)[C@H]6O)CC[C@]5(C)C4CC[C@]3(C)C1C2C (stereo partly drawn)
inactive: Potency [1] | Potency [2] | Potency [3] | Potency [4] | Potency [5] | Potency [6]

C=C1C[C@]23C[C@H]1CC[C@H]2[C@@]1(C)CCC[C@@]2(C)C(=O)O[C@@H]([C@@H]3O)[C@@H]12
inactive: Potency [1] | Potency [2] | Potency [3] | Potency [4] | Potency [5] | Potency [6]

CC1(C)CCC2(C(=O)OC3OC(CO)C(O)C(O)C3O)CCC3(C)C(=CCC4C5(C)CCC(OC6OC(C(=O)O)C(OC7OC(CO)C(O)C(O)C7O)C(OC7OC(CO)C(O)C(O)C7O)C6O)C(C)(C)C5CCC43C)C2C1 (stereo not drawn)
inactive: Potency [1] | Potency [2] | activity change, negative = inhibition [3] -0.248% [at 11.6 µM] | activity change, negative = thiol reactive [4] 123% [at 11.5 µM] | activity, negative = inhibition [5] 1.02% [at 11.6 µM] | redox activity (% of DA3003) [6] 10.6% [at 11.5 µM]

CC12CCC(OC3OC(CO)C(O)C(OC4OC(CO)C(O)C(O)C4O)C3O)CC1=CCC1C2CCC2(C)/C(=C3/COC(=O)C3)CCC12O (stereo not drawn)
inactive: Potency [1] | Potency [2] | Potency [3] | Potency [4] | Potency [5] | Potency [6]

C=C1[C@H](OC(C)=O)[C@H]2[C@@H](OC(C)=O)[C@](C)(OC(C)=O)C[C@]2(OC(C)=O)C(=O)[C@H](C)/C=C/C(C)(C)C(=O)[C@H](OC(=O)C(C)CC)[C@H]1OC(C)=O (stereo partly drawn)
inactive: Potency [1] | Potency [2] | Potency [3] | Potency [4] | Potency [5] | Potency [6]

C[C@]12C=C[C@@]3(CCC4[C@](C)(CO)CCC[C@@]4(C)C3CC1)C2 (stereo partly drawn)
inactive: Potency [1] | Potency [2] | Potency [3] | Potency [4] | Potency [5] | Potency [6]

CC1(C(=O)O)CCCC2(C)C3CCC4CC3(CCC12)CC4=O (stereo not drawn)
inactive: Potency [1] | Potency [2] | Potency [3] | Potency [4] | Potency [5] | Potency [6]

CC1(C)C2CC(OC3OC(COC4OCC(O)(CO)C4O)C(O)C(O)C3O)C1(C)CC2O (stereo not drawn)
inactive: Potency [1] | Potency [2] | Potency [3] | Potency [4] | Potency [5] | Potency [6]

CC1(C)CC2=C3C=CC4C5(C)CCC(O)C(C)(C)C5CCC4(C)C3(C)CCC2(C)C(O)C1 (stereo not drawn)
inactive: Potency [1] | Potency [2] | Potency [3] | Potency [5] | Potency [6]
active: Potency [4] 11.6 µM

NC1CCCCN(c2c(F)cc3c(=O)c(C(=O)O)cn(C4CC4)c3c2Cl)C1 (stereo not drawn)
inactive: Potency [1] | Potency [2] | Potency [3] | Potency [4] | Potency [5] | Potency [6]

CC1=C(C(=O)O)/C(=C\CO[C@@H]2O[C@H](CO)[C@@H](O)[C@H](O)[C@H]2O)C(OC(=O)/C=C\c2ccc(O)cc2)C1 (stereo partly drawn)
inactive: Potency [1] | Potency [2] | Potency [3] | Potency [5] | Potency [6]
active: Potency [4] 4.62 µM

CC(=O)O[C@H]1C[C@@](O)(C(C)C)C2[C@@H](OC(=O)c3ccc(O)cc3)C[C@@]3(C)O[C@H]3C[C@]21C (stereo partly drawn)
inactive: Potency [1] | Potency [2] | Potency [3] | Potency [4] | Potency [5] | Potency [6]

CC(C)CC(=O)O[C@@H]1OC=C(CO[C@@H]2O[C@H](CO)[C@@H](O)[C@H](O)[C@H]2O)[C@H]2[C@@H]3O[C@H]3[C@@](O)(CO)[C@@H]12
inactive: Potency [1] | Potency [2] | Potency [3] | Potency [4] | Potency [5] | Potency [6]

COc1cc(O)c([C@@H](CC(=O)N2CC(C)CC(C)C2)c2ccc3c(c2)OCO3)c(OC)c1 (stereo partly drawn)
inactive: Potency [1] | Potency [2] | Potency [3] | Potency [4] | Potency [5] | Potency [6]

COc1ccc(F)cc1-c1cc(NC(=O)[C@@H]2CCCNC2)ncc1Cl
inactive: Potency [1] | Potency [2] | Potency [3] | Potency [4] | Potency [5] | Potency [6]

C/C=C(\C)C(=O)OCC1OC(OC2OC(COC(=O)/C(C)=C/C)C(OC3OC(CO)C(OC(=O)/C(C)=C/C)C(OC(=O)/C(C)=C/C)C3O)C(O)C2O)C(O)C(O)C1OC1OC(CO)C(OC(=O)/C(C)=C/C)C(OC(=O)/C(C)=C/C)C1O (stereo not drawn)
inactive: Potency [1] | Potency [2] | outcome [3] inactive [at 11.6 µM] | activity change, negative = thiol reactive [4] 7.54% [at 11.5 µM] | activity, negative = inhibition [5] 0% [at 11.6 µM] | redox activity (% of DA3003) [6] 2.12% [at 11.5 µM]

CC1(C)CC[C@]2(C(=O)O)[C@H](O)C[C@]3(C)C(=CCC4[C@@]5(C)CC[C@H](O[C@@H]6O[C@H](CO[C@@H]7OC[C@H](O)[C@H](O)[C@H]7O[C@@H]7OC[C@@H](O)[C@H](O)[C@H]7O)[C@@H](O)[C@H](O)[C@H]6O[C@@H]6O[C@H](CO)[C@@H](O)[C@H](O)[C@H]6O)C(C)(C)C5CC[C@]43C)[C@@H]2C1 (stereo partly drawn)
inactive: Potency [1] | Potency [2] | activity change, negative = inhibition [3] 0.747% [at 11.6 µM] | activity change, negative = thiol reactive [4] 242% [at 11.5 µM] | activity, negative = inhibition [5] 3.21% [at 11.6 µM] | redox activity (% of DA3003) [6] 15.6% [at 11.5 µM]

CC(C)c1ccc(CO)cc1O[C@@H]1O[C@H](CO)[C@@H](O)[C@H](O)[C@H]1O
inactive: Potency [1] | Potency [2] | Potency [3] | Potency [5] | Potency [6]
active: Potency [4] 13.1 µM

C=CC(=O)Nc1cccc(CN2C(=O)N(c3c(Cl)c(OC)cc(OC)c3Cl)Cc3cnc(NCCCCN(CC)CC)nc32)c1
inactive: Potency [1] | Potency [2] | Potency [3] | Potency [4] | Potency [5] | Potency [6]

CC1=C2C3OC(=O)C(C)C3(O)CCC2(C)CCC1O (stereo not drawn)
inactive: Potency [1] | Potency [2] | Potency [3] | Potency [5] | Potency [6]
active: Potency [4] 11.9 µM

CC(=O)OC1CC2(C)C3=CCC4(C)C5C(O)C(O)C(C(C)C)C5(C)CCC4(C)C3CCC2C(C)(C)C1OC1OC(CO)C(O)C(O)C1O (stereo not drawn)
inactive: Potency [1] | Potency [2] | Potency [3] | Potency [4] | Potency [5] | Potency [6]

CCN(Cc1cccnc1)C(=O)CN(c1ccc(OC)nc1)S(=O)(=O)c1ccccc1C
inactive: Potency [1] | Potency [2] | Potency [3] | Potency [4] | Potency [5] | Potency [6]

C/C1=C\CCC(C)CCO[C@@H]2O[C@H](CO[C@@H]3OC[C@H](O)[C@H](O)[C@H]3OC1=O)[C@@H](O)[C@H](O)[C@H]2O (stereo partly drawn)
inactive: Potency [1] | Potency [2] | Potency [3] | Potency [5] | Potency [6]
active: Potency [4] 8.22 µM

C=CC(C)(CC/C=C(\C)C(=O)OC)OC1OC(COC(=O)CC(C)(O)CC(=O)O)C(OC2OC(CO)C(O)C(O)C2O)C(O)C1O (stereo not drawn)
inactive: Potency [1] | Potency [2] | Potency [3] | Potency [4] | Potency [5] | Potency [6]

CC(=O)O[C@@H]1[C@H](O[C@@H]2O[C@@H](CO)[C@H](O)[C@H]2O)[C@@H](O[C@@H]2O[C@@H](C)[C@H](O[C@@H]3OC[C@@H](O)[C@H](O)[C@H]3O)[C@@H](O)[C@H]2O)[C@H](OC(=O)[C@]23CCC(C)(C)C[C@H]2C2=CCC4[C@@]5(C)CC[C@H](O[C@@H]6O[C@H](C(=O)O)[C@@H](O)[C@H](O)[C@H]6O[C@@H]6O[C@H](CO)[C@H](O)[C@H](O)[C@H]6O)[C@@](C)(C=O)C5CC[C@@]4(C)[C@]2(C)CC3)O[C@@H]1C (stereo partly drawn)
inactive: activity, negative = inhibition [1] -3.42% [at 9.52 µM] | activity change, negative = inhibition [2] 2.32% [at 9.73 µM] | activity change, negative = inhibition [3] 4.46% [at 11.6 µM] | activity change, negative = thiol reactive [4] 321% [at 11.5 µM] | activity, negative = inhibition [5] 0% [at 11.6 µM] | redox activity (% of DA3003) [6] 1.35% [at 11.5 µM]
